The whole screen tested about 320,000 compounds, of which about 1,300 (0.41%) were called active. Not shown: some 3% with an inconclusive outcome. How the calls were made is not given here. A selection follows. Entries with a potency or affinity are not part of this list.
Assay: growth inhibition of non-replicating M. tuberculosis (AID 488890);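 further: plate controls were DMSO cells for no effect and high antibiotic wells for full effect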
Conditions: Mycobacterium tuberculosis non-replicating, at 25 µM, stronger effect = higher value
For `CN(C(=O)COC(=O)c1n[nH]c(=O)c2ccccc12)c1ccccc1`, the inhibition was -7.8%.
`Cc1cc(F)ccc1NC(=O)C1CCCO1` (stereo not drawn) gave an inhibition of -3.85%.
Work on `COc1ccc(NC(=O)NNC(=O)c2ccc3ccccc3c2)cc1OC` yielded an inhibition of -2.52%.
With `COc1ccc(/C=N\Nc2ccc([N+](=O)[O-])cc2[N+](=O)[O-])c(C(=O)O)c1OC` the inhibition was 39.2%.
In the case of `Nc1c(N(CCC2=CCCCC2)C(=O)c2ccc([N+](=O)[O-])o2)c(=O)[nH]c(=O)n1Cc1ccccc1`, the inhibition was 38.8%.
In the case of `N#CC/C(N)=N/NC(=O)CCCNc1ncc(C(F)(F)F)cc1Cl`, the inhibition was 0.45%.
For `COc1ccc(Br)cc1/C(C)=N/NC1=NCCN1`, the inhibition was 21.5%.
`CCOc1ccc(Br)cc1/C(C)=N\NC1=NCCN1` showed an inhibition of 38%.
`O=C1Nc2c(c(=O)[nH]c(=O)n2-c2ccc(F)cc2)C1(NS(=O)(=O)c1ccccc1)C(F)(F)F` (stereo not drawn) gave an inhibition of -0.54%.
Compound `CCCn1c(=O)c(C(=O)Nc2ncccc2O)c(O)c2ccccc21` has an inhibition of 66.8%.
`CCn1c(=O)c(C(=O)Nc2ccccn2)c(O)c2ccccc21` showed an inhibition of 27.7%.
Compound `CCCCCCn1c(=O)c(C(=O)Nc2ncccc2O)c(O)c2ccccc21` has an inhibition of 67.8%.
Compound `CCn1c(=O)c(C(=O)Nc2ncccc2O)c(O)c2ccccc21` has an inhibition of 23.7%.
`C/C(CC(=O)Nc1ccc(Cl)cc1Cl)=N\NC(=O)C(=O)NCCO` showed an inhibition of 24.8%.
`CCN(CC)C(=O)CSc1ccc(C(F)(F)F)cc1[N+](=O)[O-]` showed an inhibition of -2.61%.
`CCOc1ccc(/C=N/NC(=S)NC2CC3CC2C2C=CCC32)cc1` (stereo not drawn) gave an inhibition of -7.06%.
For `O=C(CNC(=O)c1[nH]cnc1C(=O)NC(c1ccccc1)c1ccccc1)OCc1ccccc1`, the inhibition was 44.5%.
With `Cc1nc(CNS(=O)(=O)c2ccccc2F)cs1` the inhibition was -17.8%.
`CCN(CCCNC(=O)C1c2ccccc2C(=O)N(CCOC)C1c1ccc(F)cc1)Cc1ccccc1` (stereo not drawn) gave an inhibition of 1.48%.
With `CC12CN3CC(C)(CN(C1)C3c1ccc([N+](=O)[O-])o1)C2=O` (stereo not drawn) the inhibition was 18.6%.
`CCC12CN3CC(CC)(CN(C1)C3c1ccc([N+](=O)[O-])o1)C2=O` (stereo not drawn) showed an inhibition of 38.4%.
Work on `C/C(=N\NC(=O)c1ccc2c(c1)OCO2)c1ccc(C(=O)O)s1` yielded an inhibition of -9.87%.
`COc1ccc(NC(=O)CN(C)C(=O)c2ccc(-c3ccccc3Cl)o2)cc1` gave an inhibition of 12.7%.
`CSc1nc(-c2ccco2)nn1C(=O)c1ccc(C)cc1` gave an inhibition of 8.76%.
`CC(C)(C)OC(=O)NCCc1nnc(SCc2ccc(Cl)cc2Cl)o1` gave an inhibition of 41.4%.
`CC(C)(C)OC(=O)NCCc1nnc(SCc2ccc(Cl)cc2)o1` gave an inhibition of 64.8%.
Compound `CCOC(=O)c1nnc(-c2cccs2)nc1Oc1ccc(Cl)cc1` has an inhibition of -0.21%.
In the case of `COc1ccc(OC(=O)c2cn(C)nc2C(F)(F)F)cc1`, the inhibition was 12.6%.
Compound `CCN(C/C=C/c1ccccc1OC)Cc1ccccc1` has an inhibition of 27.1%.
`CCCCN(CCCC)Cc1ccc(N)cc1` gave an inhibition of 19.4%.
Work on `CCOC(=O)C1CCCN(S(=O)(=O)c2c(C)noc2C)C1` (stereo not drawn) yielded an inhibition of -14.5%.
Work on `CC(C)CN(C(=O)COC(=O)c1cccn1C)c1c(N)n(Cc2ccccc2)c(=O)[nH]c1=O` yielded an inhibition of 16.9%.
For `CCOC(=O)Oc1ccc(/C=C2\N=C(C)OC2=O)cc1`, the inhibition was -12.5%.
Compound `CC(=O)Oc1ccc(/C=C2/Oc3ccccc3C2=O)cc1` has an inhibition of 36%.
`COc1ncnc(OC)c1S(=O)(=O)NCc1ccccc1` gave an inhibition of -2.39%.
Compound `CCOc1ccc(CC(=O)N/N=C/c2cccnc2)cc1` has an inhibition of -5.71%.
With `CCOc1ccc(OCc2cccc(C(=O)N/N=C/c3cccnc3)c2)cc1` the inhibition was 59.6%.
`Cc1[nH]n2cnnc2c(=O)c1Br` showed an inhibition of -1.45%.
With `COc1ccc(-c2nc(NC(=O)Cn3cnnn3)sc2C)cc1` the inhibition was 13.2%.
`O=C(Cc1ccccc1[N+](=O)[O-])OCC(=O)c1c[nH]c2ccccc12` showed an inhibition of 4.48%.
With `CCOC(=O)c1c(C)[nH]c(C)c1C(=O)COC(=O)/C=C/c1ccccc1[N+](=O)[O-]` the inhibition was 46.8%.
Work on `Cc1cc(C(=O)OCC(=O)N2CCC(c3ccccc3)=N2)ccc1[N+](=O)[O-]` yielded an inhibition of 22.1%.
With `CCOC(=O)c1c(C)[nH]c(C)c1C(=O)COC(=O)c1cccs1` the inhibition was 28.9%.
With `CCc1cc(C(=O)OCC(=O)N2CCC(c3ccccc3)=N2)sc1C` the inhibition was 65.9%.
`O=C(OCC(=O)c1c[nH]c2ccccc12)c1cccc([N+](=O)[O-])c1` showed an inhibition of -14.6%.
Work on `Cc1[nH]c2ccccc2c1C(=O)COC(=O)c1ccccc1O` yielded an inhibition of 31.1%.
Compound `Cc1cccc(C(=O)OCC(=O)c2c(C)[nH]c3ccccc23)c1O` has an inhibition of 3.19%.
Compound `O=C(NCCCCl)C1CC(=O)N(CCc2ccc(F)cc2)C1` (stereo not drawn) has an inhibition of 5.65%.
For `O=C(O)c1cc(N2C(=O)C3CCCCC3C2=O)ccc1NCc1cccnc1` (stereo not drawn), the inhibition was 4.47%.
Work on `CCN(CC)C(=O)Cn1cc(C(=O)C(=O)NCc2cccnc2)c2ccccc21` yielded an inhibition of -4.61%.
Work on `COc1cc(OC)cc(C(C(=O)NC2CCCCC2)N(C(=O)c2ccno2)c2ccccc2)c1` (stereo not drawn) yielded an inhibition of 8.21%.
`Cc1ccc(CN2CC(C(=O)Nc3ncccc3C)CC2=O)cc1` (stereo not drawn) showed an inhibition of -7.14%.
`COc1cccc(/C=N/NC(=O)c2nnn(-c3nonc3N)c2-c2cccs2)c1` gave an inhibition of 7.66%.
For `COc1ccc(C(=O)COC(=O)c2ccc(OC)c(OC)c2)cc1OC`, the inhibition was 3.56%.
Compound `COc1ccc(C(=O)OCC(=O)Nc2ncc([N+](=O)[O-])s2)cc1OC` has an inhibition of -11.2%.
With `O=C(CSc1nc(=O)n(CCCN2CCOCC2)c2c1CCCC2)Nc1ccccc1Cl` the inhibition was 11.7%.
In the case of `CC(C)(C)c1ccc(OCCC(=O)NC2=NCCS2)cc1`, the inhibition was 66.8%.
Compound `CCOc1ccc(OCCCC(=O)NC2=NCCS2)cc1` has an inhibition of 40.7%.
`Cc1ccc(-n2nnc3c(=O)oc4ccccc4c32)cc1` gave an inhibition of 6.67%.
Compound `CCC(C)n1cnc2c(=O)oc3ccccc3c21` (stereo not drawn) has an inhibition of -10.2%.
`CC(C)Cn1cnc2c(=O)oc3ccccc3c21` showed an inhibition of -17.9%.
For `CCn1c(C)nc2c(=O)oc3ccccc3c21`, the inhibition was -3.87%.
`CN(C)CCn1nnc2c(=O)oc3ccccc3c21` gave an inhibition of -13.7%.
`O=c1oc2ccccc2c2c1nnn2CCO` showed an inhibition of 97.3%.
For `CSc1n[nH]c(/N=C/c2oc(O)c3ccccc23)n1`, the inhibition was -21.1%.
For `O=C(CNC(=O)c1ccc(Cl)cc1)NC1CCCCC1`, the inhibition was -2.3%.
For `CN(CC(=O)Nc1ccc(N2CCOCC2)cc1)C(=O)c1cc(F)c(F)cc1Cl`, the inhibition was -5.8%.
Work on `CCc1ccc(C(=O)COC(=O)CNC(=O)Cc2ccccc2)cc1` yielded an inhibition of 47.9%.
`Cc1csc(N2CCCC2c2nc3cc(Cl)c(N4CCCCC4)cc3n2CCOCCO)n1` (stereo not drawn) showed an inhibition of 5.44%.
`CNCc1ccccc1OCc1ccccc1F` gave an inhibition of 8.9%.
Compound `CC(=O)Oc1ccc2nc(-c3ccco3)oc(=O)c2c1` has an inhibition of 42%.
`O=C(CCCOc1ccccc1)Nc1cccnc1` showed an inhibition of 44.6%.
With `O=C(COc1ccc([N+](=O)[O-])cc1)Nc1cccnc1` the inhibition was 51.3%.
Work on `N#Cc1ccc(OCC(=O)Nc2ccncc2)cc1` yielded an inhibition of 46.2%.
For `N#Cc1ccc(OCC(=O)Nc2nc(-c3cccnc3)cs2)cc1`, the inhibition was -5.75%.
`COc1ccc(/C=N/NC(=O)c2ccc3c(c2)OCO3)c(C(=O)O)c1OC` showed an inhibition of 37.5%.
With `NS(=O)(=O)c1ccc(CCNC(=S)Nc2ccc(F)cc2)cc1` the inhibition was 30%.
For `O=C(c1cccc(F)c1)N1CCN(C(=O)C2CC2)CC1`, the inhibition was 0.47%.
Work on `C[C@@H]1CN([C@H](C)CO)C(=O)c2cc(NC(=O)C3CCCCC3)ccc2O[C@@H]1CN(C)Cc1ccc(C(F)(F)F)cc1` yielded an inhibition of 28%.
For `CC(=O)c1ccc(NC(=O)Cc2cccs2)cc1`, the inhibition was 47%.
In the case of `COC(=O)C1=C(c2ccc(F)cc2OCc2ccccc2)C[C@@H]2CC[C@H]1N2C(=O)NC1CCCCC1`, the inhibition was 39.2%.
For `COc1ccc(/C(C)=N/Nc2nc3ccccc3nc2C)cc1`, the inhibition was -2.93%.
For `COc1ccc(/C(C)=N/Nc2nc3ccccc3nc2C)cc1OC`, the inhibition was 18.1%.
With `N#Cc1ccc(COC(=O)c2cccnc2Cl)cc1` the inhibition was 57%.
Work on `Cc1ccc(-c2cc(C(F)(F)F)n3ncc(C(=O)N4CCCc5ccccc54)c3n2)cc1` yielded an inhibition of 9.06%.
In the case of `COC(=O)c1ccc(/C=C/C(=O)OCC(=O)NCc2cccs2)cc1`, the inhibition was 13.7%.
`CC1CN(C(=O)c2cccs2)CC(C)O1` (stereo not drawn) gave an inhibition of -2.97%.
`CN1CCCC(C(=O)c2ccc(Cl)cc2)C1` (stereo not drawn) gave an inhibition of 2.9%.
`CN1CCC(NC(=O)c2cccs2)CC1` gave an inhibition of -14.8%.
Compound `CN1CCCC(C(=O)c2ccccc2)C1` (stereo not drawn) has an inhibition of -7.66%.
`CN1CC(C(=O)c2ccccc2)C(C(=O)c2ccccc2)C1` (stereo not drawn) showed an inhibition of 14.7%.
`CN1CC(C(=O)c2ccc(Cl)cc2)C(c2ccc(Cl)cc2Cl)C1` (stereo not drawn) showed an inhibition of 55.7%.
Work on `CC(=O)Oc1ccc(S(=O)(=O)c2ccc(OC(C)=O)cc2)cc1` yielded an inhibition of -5.93%.
In the case of `Cc1ccc(S(=O)(=O)Nc2ccc3c(c2)C(=O)N([C@H](C)CO)C[C@H](C)[C@@H](CN(C)C(=O)Nc2ccc(C(F)(F)F)cc2)O3)cc1`, the inhibition was 46.2%.
For `COc1cccc(-c2nn(-c3ccccc3)cc2CN(C)Cc2ccno2)c1`, the inhibition was 2.32%.
`S=c1[nH]nc(Cc2ccc(Cl)cc2)n1-c1ccc2c(c1)OCCO2` gave an inhibition of -2%.
Compound `O=C(Nc1ccc(S(=O)(=O)Nc2nccs2)cc1)C1CCCCC1` has an inhibition of 60.2%.
For `O=C(NC(=S)Nc1ccc(S(=O)(=O)Nc2nccs2)cc1)C1CC1`, the inhibition was 23.6%.
For `Cc1ccc(C(=O)NC(=S)NNC(=O)CC#N)cc1`, the inhibition was 39.8%.
Compound `Cc1ccc(C(=O)NNC(=O)c2ccc(C)cc2)cc1` has an inhibition of -1.12%.
`Cc1cc(C(=O)N2CCN(c3ncccn3)CC2)nn1C` gave an inhibition of -1.81%.
In the case of `COc1cccc(/C=C/C(=O)OCCN2C(=O)c3ccccc3C2=O)c1`, the inhibition was 24.5%.
Work on `CC1(C)C(=O)OC(c2cccc([N+](=O)[O-])c2)C2(CCCCC2)C1=O` (stereo not drawn) yielded an inhibition of 12.6%.
In the case of `COc1ccc(C2(CNC(=O)c3ccccc3)CCOCC2)cc1`, the inhibition was -1.08%.
`COC(=O)c1ccc(NC(=O)c2ccccc2-c2ccccc2C(=O)O)cc1` showed an inhibition of 65.6%.
Compound `CC(=O)c1ccc(NC(=O)c2ccccc2-c2ccccc2C(=O)O)cc1` has an inhibition of 78.9%.
Work on `COC(=O)C[C@H](NC(=O)Cn1cnc2c(SC)nc(N)nc21)C(=O)OC` yielded an inhibition of -10.4%.
Work on `CC(=O)c1ccc(NC(=O)CNC2CCCCC2)cc1` yielded an inhibition of -1.52%.
`Cc1c(N=c2c(=O)c3ccccc3c2=O)c(=O)n(-c2ccccc2)n1C` gave an inhibition of -4.23%.
`CCC/C(O)=C1\C(=O)CC(C)(C)CC1=Nc1ccccc1O` gave an inhibition of 2.5%.
Compound `CC1c2[nH]c3ccccc3c2C[C@H]2C(=O)N(CCCN(C)C)CC(=O)N12` (stereo partly drawn) has an inhibition of -5.98%.
`Cc1ccc(C(=O)Nc2ccc(NC(=O)c3ccc(C)o3)cc2)o1` showed an inhibition of 0.92%.
With `Cc1ccc(C(=O)CCNc2ccccc2)o1` the inhibition was -1.75%.
